Out of some 360,000 compounds screened, about 2,300 (0.64%) were called active. The list comes from a sample in which actives are over-represented; it also holds similar structures and randomly drawn compounds. Values without a mark were called inactive.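 How the source made its calls: active means compounds giving at least 50% protection of heart cells from peroxide-induced death in the single-dose screen, raw or plate-pattern-corrected value; inactive means the rest.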
Assay: H9c2 cardiomyocyte survival under peroxide injury – uHTS, H9c2 cells, ATPLite luminescence, primary screen (AID 588492);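 further: 0% = DMSO wells with peroxide and 100% = DMSO wells without peroxide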
Details: H9c2 cardiomyocytes, 2 h, at 20 µM, active compounds read high

In order of falling protection from H2O2 cell death:
1. COc1ccc(-c2cc(C(=O)N(C)CC(=O)Nc3ccccc3Cl)c3ccccc3n2)cc1OC  49.1%
2. COc1ccc(CN(C)C(=O)c2cc(-c3ccc(C)cc3C)nc3ccccc23)c(OC)c1OC  48.9%
3. Cc1ccc2nc(-c3ccc(NC(=O)c4cccnc4)cc3)oc2c1  48.1%
4. COCCNC(=O)/C(C#N)=C/c1cccc(OCc2ccccc2)c1  32.1%
5. O=C(Cn1[nH]c(=O)c2ccccc2c1=O)Nc1cccc(-c2nnc3n2CCCCC3)c1  23.4%
6. CN(C)CCN1CCN(c2cc(-c3cccc(Cl)c3)nc3ccnn23)CC1  19.8%
7. Cc1cc(C)n(C(=O)c2ccc(C)c(S(=O)(=O)N3CCOCC3)c2)n1  15.2%
8. Cc1cc(-n2nc(C)cc2C)n2ncc(-c3ccccc3)c2n1  14.3%
9. CC(C)(C)OC(=O)C[C@@H]1C/C=C\C[C@@H](CC(=O)N(CCO)Cc2ccccc2)C(=O)N[C@H](Cc2ccccc2)COC1=O  14.2%
10. O=C(c1ccccc1)N1CCN(C(=O)c2cc3nc(-c4ccccc4)cc(C(F)(F)F)n3n2)CC1  11.3%
11. COc1ccccc1NS(=O)(=O)c1ccc(C)c(C(=O)NNC(=O)c2csc(N3CCOCC3)n2)c1  8.3%
12. O=C1N[C@@H](c2ccccc2)COC(=O)[C@H](Cc2ccc(F)cc2)C/C=C\C[C@@H]1CC(=O)N(CCO)Cc1ccccc1  8.2%
13. CN(C)C(CNC(=O)CCCOc1ccccc1)c1ccco1 (stereo not drawn)  4.6%
14. COc1ccccc1OCCn1c(SCC(N)=O)nc2ccccc21  3.9%
15. [2H]C(CCOS(N)(=O)=O)c1ccccc1 (stereo not drawn)  3%
16. O=C1OC[C@@H]2CCCN2C(=O)[C@H](CC(=O)N(CCO)Cc2ccccc2)C/C=C\CC[C@@H]1Cc1ccc(F)cc1  2.9%
17. CCN(CC)C(=O)Cn1cc(S(=O)(=O)CC(=O)NCc2ccc3c(c2)OCO3)c2ccccc21  2.8%
18. COc1ccc(CNC(=O)/C(C#N)=C/c2cccc(OC)c2OC)cc1  1.5%
19. CCC(C)(C)NC(=O)C(c1cccc(OC)c1OC)N(CC(C)C)C(=O)CCC(=O)Nc1cc(C)on1 (stereo not drawn)  1.2%
20. O=C(CCc1nnc(CCCCc2ccccc2)o1)NC(c1cccnc1)C(F)(F)F (stereo not drawn)  0.8%
21. Cc1cc(C)cc(NC(=O)Cn2cnc3c(nnn3Cc3ccc(F)cc3)c2=O)c1  0.7%
22. O=C1CCC/C=C/C[C@@H](CC(=O)N(CCO)Cc2ccccc2)C(=O)NC[C@H](c2ccccc2)O1  0.5%
23. CCN(CC(=O)NC(C)C)C(=O)CCNC(=O)c1ccc(Cl)cc1  -0.7%
24. CCOC12CC(C)(C)CC(C)(CC3=C1C(=O)CC(C)(C)C3)C2 (stereo not drawn)  -0.9%
25. CC(C)(C)OC(=O)N1CCN(C(=O)c2[nH]c(C(F)(F)F)nc2-c2ccccc2)CC1  -1.1%
26. C[C@@H]1C(c2ccc(F)cc2)=NN(c2ccc(Br)cc2)[C@H]1C(=O)N1CCOC1=O  -1.3%
27. CCOc1ccc(NC(=O)[C@H](C)NC(=O)C2CC(=O)N(c3ccc(OC)cc3)C2)cc1 (stereo partly drawn)  -1.8%
28. CC(=O)Nc1ccc(-c2cn3cccnc3n2)cc1  -2%
29. Cc1cccc(Nc2nnc(SCC(=O)c3c(N)n(C4CC4)c(=O)[nH]c3=O)s2)c1C  -2.2%
30. CCOC(=O)c1cnc2nc(SCc3ccccc3Cl)[nH]n2c1=O  -2.4%
31. Cc1ccccc1Cn1c(C)c(C(=O)NCc2cccc(C(F)(F)F)c2)sc1=O  -2.6%
32. CCCCCN(C(=O)NC(=O)Nc1ccccc1C)S(C)(=O)=O  -4.1%
33. Cc1cc(C)c(-c2csc(NC(=O)CCCc3nc4ccccc4c(=O)[nH]3)n2)c(C)c1  -4.2%
34. c1ccc(Cc2nn3c(Cn4cnc5ccccc54)nnc3s2)cc1  -4.9%
35. COc1cc(OC)c(C(=O)OC(C)C(=O)Nc2cc(C(F)(F)F)ccc2Cl)cc1OC (stereo not drawn)  -5%
36. O=C(Cn1cnc2ccccc21)Nc1ccccc1-c1ccccc1  -5.3%
37. O=C(COC(=O)c1cccc(Br)c1)Nc1cccc2c1C(=O)c1ccccc1C2=O  -6.9%
38. Cc1cc(C)nc(Nc2n[nH]c(-c3ccccc3N)n2)n1  -9.5%
39. COC(=O)NNC(=O)C1CCC(C)CC1 (stereo not drawn)  -10%
40. NC(c1ccccc1)c1csc(NC(=O)Nc2cccc(C(F)(F)F)c2)n1 (stereo not drawn)  -10.6%
41. Cn1nc([N+](=O)[O-])nc1Sc1ccc(C(C)(C)C)cc1  -11.1%
42. O=C(Nc1ccc(Cl)cc1)c1cccc(OC(=S)N2CCOCC2)c1  -15.8%

With CCC(=O)Oc1cccc(C(=O)Nc2ccc(-c3nnc(-c4ccco4)o3)cc2)c1 the protection from H2O2 cell death was 77.3% (active).
For COc1ccc(-c2cc(C(=O)N(C)Cc3ccc(OC)c(OC)c3OC)c3ccccc3n2)cc1OC, the protection from H2O2 cell death was 67.1% (active).
With N#C/C(=C\c1ccc(O)c(O)c1)C(=O)NCc1ccccc1 the protection from H2O2 cell death was 55.9% (active).
For c1ccc(-c2cn3c(n2)CCc2ccc4cccnc4c2-3)cc1, the protection from H2O2 cell death was 61.6% (active).
With CC(=O)Nc1ccc(-c2csc(NC(=O)Nc3ccccc3)n2)cc1 the protection from H2O2 cell death was 50.5% (active).
For O=C(COC(=O)Cn1cnc2ccccc21)Nc1cccc2c1C(=O)c1ccccc1C2=O, the protection from H2O2 cell death was 59.5% (active).
For O=C1N[C@H](Cc2c[nH]c3ccccc23)COC(=O)[C@H](Cc2ccc(F)cc2)C/C=C\C[C@H]1CC(=O)N(CCO)Cc1ccccc1, the protection from H2O2 cell death was 51.5% (active).
For O=C1NC[C@@H](c2ccccc2)OC(=O)[C@H](Cc2ccc(F)cc2)CC/C=C/C[C@H]1CC(=O)N(CCO)Cc1ccccc1, the protection from H2O2 cell death was 61.8% (active).
With C#Cc1cc(N2CCN(C(=O)c3ccoc3)CC2)n2nc(-c3cccc(Cl)c3)cc2n1 the protection from H2O2 cell death was 84.5% (active).
For Cc1ccc(-c2csc(NC(=O)Cn3[nH]c(=O)c4ccccc4c3=O)n2)cc1, the protection from H2O2 cell death was 52% (active).
In the case of CCOC(=O)c1cnc(-n2nc(C)cc2C)nc1NNc1cc(C)nc(-c2ccccc2)n1, the protection from H2O2 cell death was 78.5% (active).

From PubChem BioAssay AID588492 (Sanford-Burnham Center for Chemical Genomics, 2011)
